Among all 220,000 compounds or so, about 2,000 (0.91%) were called active. Inconclusive results (about 2%) are left out. The list is a sample of the results. Entries with a potency or affinity are not part of this list. Values without a mark were called inactive. No stated cut-off is given here; in the data, inconclusive means inhibition above about 80% without an active follow-up result; inactive means below that; test concentration not stated here.
Assay: M. tuberculosis H37Rv growth inhibitors, H37Rv strain (AID 1626);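 further: bacteria incubated seven days before Alamar blue readout; 0% = bacteria only wells and 100% = bacteria with antibiotic wells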
Conditions: hits give high values, concentration not given here

SMILES | inhibition
Fc1ccccc1CN1CCCN(C(=S)Nc2cccc(Cl)c2)C1 | -6.44%
c1ccc(-c2nnc(N3CCOCC3)nc2-c2ccccc2)cc1 | 4.29%
COCCn1c(=NC(=O)c2cc(Cl)sc2Cl)sc2cc(S(N)(=O)=O)ccc21 | 17.1%
C=CCn1c(=NC(=O)c2cc(Cl)sc2Cl)sc2cc(S(N)(=O)=O)ccc21 | 52.4%
COc1ccc(Nc2nnc(C)c(=O)[nH]2)c(OC)c1 | 0%
CCn1cc(C(=O)O)c(=O)c2cc(F)c(N3CCN(S(=O)(=O)c4ccc(Br)cc4)CC3)cc21 | 13.5%
CCn1cc(C(=O)O)c(=O)c2cc(F)c(N3CCN(C(=S)NC(=O)c4ccccc4F)CC3)cc21 | 62.5%
CCn1cc(C(=O)NCc2ccco2)c(=O)c2cc(F)c(N3CCN(C(=O)c4ccco4)CC3)cc21 | 71.1%
CCCCCCC(=O)N1CCN(c2cc3c(cc2F)c(=O)c(C(=O)O)cn3CC)CC1 | 0.13%
CCn1cc(C(=O)O)c(=O)c2cc(F)c(N3CCN(C(=S)NC(=O)c4ccccc4Cl)CC3)cc21 | 29.7%
CCn1cc(C(=O)NCc2ccncc2)c(=O)c2cc(F)c(N3CCN(C(=O)c4ccco4)CC3)cc21 | 10.2%
CCn1cc(C(=O)O)c(=O)c2cc(F)c(N3CCN(C(=S)NC(=O)c4ccccc4)CC3)cc21 | 30.7%
CCn1cc(C(=O)O)c(=O)c2cc(F)c(N3CCN(C(=O)Nc4ccccc4)CC3)cc21 | 74.6%
CCN1C(=O)N[C@@H](c2ccccc2)[C@@H](C(=O)OC)[C@H]1C | -12.7%
CC(=O)OCCNc1nc(-c2ccccc2)nc2ccccc12 | -5.25%
CCCN(Cc1ccccc1)C(=S)Nc1cccc(C)c1C | 3.47%
CCC(C)C(=O)Nc1cccc(SC)c1 (stereo unspecified) | 0.86%
COc1cc2[nH]c(=S)nc(NC3CCCC3)c2cc1OC | 0.6%
CCN(CC)NC(=O)Nc1ccccc1 | -12%
CCOc1ccc(NC(=O)CSc2nnc(Cc3cccn3C)n2-c2ccc(F)cc2)cc1 | -6.5%
Nc1ncnc2c1ncn2[C@@H]1O[C@H](CO)[C@@H](O)[C@H]1O | -2.69%
Nc1ncnc2c1ncn2[C@@H]1O[C@H](CO)[C@@H](O)[C@@H]1O | -0.73%
Nc1ncnc2c1ncn2C1OC(CO)C(O)C1O (stereo unspecified) | -1.34%

SMILES | inhibition
Nc1nc(F)nc2c1ncn2[C@@H]1O[C@H](CO)[C@@H](O)[C@@H]1O | 72.3%
CC(=O)Oc1ccc(N2C(=O)C3C(C2=O)C(C(=O)c2ccc(Cl)cc2)N2CCCC32)cc1 (stereo unspecified) | -5.33%
CCOC(=O)/C=C1\SCC(=O)N1CC(=O)NC12CC3CC(CC(C3)C1)C2 | 6.97%
CN(C)/C=C1\C(=O)N(c2ccc(Cl)cc2)CS1(=O)=O | -3.16%
CC1CCN(c2c(NCC3CCC(C(=O)N4CCCC(C)C4)CC3)c(=O)c2=O)CC1 (stereo unspecified) | -5.27%
CC1CCN(c2c(NCC3CCC(C(=O)NCCc4ccc(Cl)cc4)CC3)c(=O)c2=O)CC1 (stereo unspecified) | 11.6%
O=C(C1CCC(CNc2c(N3CCCCC3)c(=O)c2=O)CC1)N1CCCC1 (stereo unspecified) | -3.71%
O=C(NCc1ccc(Cl)cc1)C1CCC(CNc2c(N3CCCCC3)c(=O)c2=O)CC1 (stereo unspecified) | 5.8%
CCNC(=O)CC1C(=O)N(CC)C(=S)N1NC(=O)c1ccccc1 (stereo unspecified) | -3.85%
CCCCOc1ccc(C(NC(=O)OCC)NC(=O)OCC)cc1 | 5.59%
CC(C)OC(=O)CN1C(=O)C(C)(C)Oc2ccc(C(=O)NC3CC3)cc21 | -5.84%
Cc1cc(C(=O)CCl)c(C)n1CCc1ccccc1 | 66.4%
Cc1cc(C(=O)CSc2ncccn2)c(C)n1Cc1ccco1 | 6.3%
Cc1cc(C(=O)COc2ccccc2C(N)=O)c(C)n1CC1CCCO1 (stereo unspecified) | 1.33%
COC(=O)c1ccc(-n2c(C)cc(C(=O)CCl)c2C)cc1 | 53.5%
Cc1cc(C(=O)COc2ccccc2C(N)=O)c(C)n1C | 0.29%
Cc1cc(C(=O)C(C)Cl)c(C)n1Cc1ccco1 (stereo unspecified) | 0.64%
COc1ccc(C(=O)c2ccc(OC)cc2OC)cc1 | 0.13%
Cc1ccc(N=CC=C2OC(C)(C)C(C)(C)O2)c(C)c1 | -2.12%
CC(=O)C1=C(O)C(=O)N(CCc2c[nH]c3ccccc23)C1c1cccc(O)c1 (stereo unspecified) | 1.15%
CC(C)=CC(=O)Nc1ccc2c(c1)OCO2 | -4.24%
CS(=O)(=O)N(CC(=O)Nc1cccc([N+](=O)[O-])c1)c1ccccc1 | -4.25%
Cn1c(=O)n(Cc2ccccc2)c2ccccc21 | -7.14%

SMILES | inhibition
COc1ccc(-c2nnc(Nc3nc4c(OC)cccc4s3)o2)c(OC)c1 | 3.73%
COc1cccc2sc(Nc3nnc(-c4cccs4)o3)nc12 | -3.65%
COc1ccccc1-c1nnc(Nc2nc3c(OC)cccc3s2)o1 | 8.74%
COc1cccc2sc(Nc3nnc(-c4ccccc4Cl)o3)nc12 | 52.8%
Fc1cccc2sc(Nc3nc4c(F)cccc4s3)nc12 | 43%
NNc1nc2c(F)cccc2s1 | 8.41%
O=C(COC(=O)c1cccc2ccccc12)NCC1CCCO1 (stereo unspecified) | -2.85%
CCn1cc(C2C3=C(CC(C)(C)CC3=O)N(c3ccccc3)C3=C2C(=O)CC(C)(C)C3)c(C)n1 | -3.23%
CCC1=C(OC(=O)N(CC)CC)N2C(=O)OC(=NCCOC)[C@]2(Cc2ccccc2)[C@H]2C1=CC[C@H]1C(=O)NC(=O)[C@H]12 | 10.1%
O=C(NC1CCCCC1)c1nn2c(C(F)(F)F)cc(-c3ccco3)nc2c1Br | 1.53%
COCCn1c(SCC(=O)Nc2ccccc2OC)nc2c(oc3ccccc32)c1=O | 3.65%
COc1ccc(SCCC(=O)NCc2ccncc2)cc1 | -7.49%
Cc1cccc(N2CCN(C(=O)c3cccc(N4C(=O)C5CC=CC(C)C5C4=O)c3)CC2)c1C (stereo unspecified) | -7%
COc1ccc(C2C(C(=O)Nc3ccc(F)cc3)=C(C)Nc3nc(CCCO)nn32)cc1 (stereo unspecified) | -9.75%
CCc1ccc2c(c1)C(=O)c1ccccc1C2=O | 7.07%
Nc1ccc2c(c1)CC(=O)c1ccccc1S2 | 9.71%
Nc1ccc2c(c1)CCC2=O | -8.13%
CC(C)(C)c1ccc2c(c1)C(=O)c1ccccc1C2=O | 7.48%
Cc1ccc(-c2ccc3c(c2)S(=O)(=O)c2ccccc2C3=O)cc1 | -4.26%
O=C1c2ccccc2-c2nnc(-c3ccccc3)cc21 | -2.39%
O=C(OCC(=O)N1CCN(C(=O)c2ccco2)CC1)c1cccc(S(=O)(=O)N2CCc3ccccc32)c1 | 2.78%
CC(C)C(=O)N1CCN(c2ccc([N+](=O)[O-])cc2Cl)CC1 | 0.58%
COc1ccc(/C=N/NC(=O)C(C)n2nnc3ccccc32)cc1OC (stereo unspecified) | -3.28%

SMILES | inhibition
C=CCN1C(=O)C(Cc2ccc(OC)cc2)S/C1=N\N=C\c1cccs1 (stereo unspecified) | -5.41%
COc1ccc(OC)c(C(=O)c2ccc(C(=O)N3CCCCC3)cc2)c1 | -2.08%
CCc1ccc2c(c1)C(O)(CC(=O)c1cccs1)C(=O)N2 (stereo unspecified) | 3.05%
Cc1cc(Br)c2c(c1)/C(=C/C(=O)c1cccs1)C(=O)N2 | 79.9%
O=C(/C=C1\C(=O)Nc2ccccc21)/C=C1\C(=O)Nc2ccccc21 | 9.02%
Cc1cccc2c1NC(=O)/C2=C\C(=O)c1cccs1 | 12.6%
Cn1c(N)c(C(=O)COC(=O)C2CC(=O)N(Cc3ccccc3)C2)c(=O)n(C)c1=O (stereo unspecified) | 0.39%
CC(C)(C)Nc1nc(SCC(=O)Nc2ccccc2)nc(N2CCOCC2)n1 | -1.07%
O=C(Nc1ccccc1)c1ccn[nH]1 | -7.96%
COc1ccccc1CNc1ncnc2cc(Cl)ccc12 | -2.22%
CC(C)N1CCC(N2CCN(C/C=C/c3ccccc3)CC2CCO)CC1 (stereo unspecified) | -1.35%
Cc1ccc(C(c2nnnn2C(C)(C)C)N2CCN(C3CCCC3)CC2)cc1 (stereo unspecified) | -4.57%
Cc1cc(C)c(-c2cc(NC(=O)CSc3nncn3C)n(-c3ccccc3)n2)cc1C | 5.63%
CCOC(=O)C1=C(CC)Nc2ccccc2N=C1NC(=O)Nc1ccccc1OC | 5.38%
CCOC(=O)C1=C(CC)Nc2ccccc2N=C1NC(=O)c1cc(S(=O)(=O)N(C)C)ccc1Cl | 5.31%
Cc1ccc(SCc2cc(=O)[nH]c(/N=C(\N)Nc3cccc4ccccc34)n2)cc1 | 2.6%
CC1(C)CC(=O)C2=C(C1)NC1=C(C(=O)c3ccccc31)C2c1ccc(Cl)cc1 (stereo unspecified) | 44.9%
CC1(C)CC(=O)C2=C(C1)NC1=C(C(=O)c3ccccc31)C2c1ccc(O)cc1 (stereo unspecified) | 7.92%
COc1cc(C2C3=C(CC(C)(C)CC3=O)NC3=C2C(=O)c2ccccc23)ccc1O (stereo unspecified) | 2.3%
CC1(C)CC(=O)C2=C(C1)NC1=C(C(=O)c3ccccc31)C2c1cccnc1 (stereo unspecified) | 11.2%
CC1(C)CC(=O)C2=C(C1)NC1=C(C(=O)c3ccccc31)C2c1ccccc1 (stereo unspecified) | 14.8%
Cc1ccc(C2C3=C(CC(C)(C)CC3=O)NC3=C2C(=O)c2ccccc23)cc1 (stereo unspecified) | 9.84%

Source: PubChem BioAssay AID1626 (SRMLSC, 2009)
